Source: PubChem BioAssay AID651717 (Broad Institute, 2012)
Hit rate of the full screen: of about 1,200 compounds, about 950 (79%) were called active.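 Rule for the calls: active = signal rises and fitted curve reaches 40% activity at or below the top valid tested dose, in every replicate test; inconclusive = replicate tests give mixed calls; inactive = the rest, including activity in the opposite direction.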 So high a share suggests a set chosen from earlier hits. A selection follows. Measured potencies and affinities stand elsewhere.

experiment: compounds raising Bmi1 reporter signal – mouse embryonic stem cells, luciferase, cherry-pick, esBAF inhibitor project, dose response (AID 651717); conditions: mESC Bmi1-luciferase reporter, firefly/renilla ratio, 24 h, stronger effect = higher value; at 35 µM unless noted;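 note: luciferase knocked into Bmi1 locus with EF-1a renilla as cell number control; rising ratio signals esBAF inhibition which derepresses Bmi1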

| Structure (SMILES) | max activity |
| --- | --- |
| COC(=O)c1ccc(-c2ccc(OC)c([C@H]3[C@H]4C=CC[C@@H](C)[C@@H]4C(=O)N3Cc3ccccc3)c2)cc1 | -14.1% (inactive) |
| O=C1C2C(c3cccc(/C=C/c4ccccc4)c3)CC=CC2C(c2ccc3ccccc3c2)N1Cc1ccccc1 (stereo not given) | 17.2% (inactive) |
| CN(C)C(=O)CCc1ccc2c3c([nH]c2c1)[C@]1(CCc2ccccc2)[C@@H](C(=O)N2CCCCC2)C[C@H](CC(=O)NCCC2=CCCCC2)C(=O)N1CC3 | -35% [at 8 µM] (inactive) |
| C[C@H](CO)N1C[C@H](C)[C@@H](CN(C)C(=O)Nc2ccc3c(c2)OCO3)Oc2ncc(C#CC3(O)CCCC3)cc2C1=O | -4.31% [at 16 µM] (inactive) |
| C[C@H](CO)N1C[C@H](C)[C@H](CN(C)C(=O)Nc2ccc3c(c2)OCO3)Oc2c(NS(=O)(=O)c3ccccc3)cccc2C1=O | -12.7% (inactive) |
| C[C@@H]1CCCCO[C@H](CN(C)S(=O)(=O)c2cn(C)cn2)[C@@H](C)CN([C@@H](C)CO)C(=O)c2cc(NC(=O)Nc3ccc4c(c3)OCO4)ccc2O1 | -8.77% [at 8 µM] (inactive) |
| C[C@H](CO)N1C[C@H](C)[C@@H](CN(C)S(=O)(=O)c2cn(C)cn2)Oc2c(NC(=O)Nc3ccc4c(c3)OCO4)cccc2C1=O | -22.8% (inactive) |
| Cc1ccc(S(=O)(=O)N[C@H]2CC[C@@H](CCNC(=O)Nc3ccc(Cl)cc3)O[C@H]2CO)cc1 | -11.4% (inactive) |
| O=C(NCC[C@H]1CC[C@H](NC(=O)Nc2cc(F)ccc2F)[C@H](CO)O1)Nc1ccc(Cl)cc1 | 31.4% (inactive) |
| C[C@H]1CN([C@@H](C)CO)C(=O)c2c(c3ccccc3n2C)-c2ccccc2CO[C@H]1CN(C)C(=O)Nc1ccc2c(c1)OCO2 | -25.1% (inactive) |
| Cc1noc(C)c1NC(=O)N(C)C[C@@H]1Oc2ncc(C#CC3CC3)cc2C(=O)N([C@@H](C)CO)C[C@H]1C | 9.7% [at 8 µM] (inactive) |
| O=C(Cc1ccc(Cl)cc1)NC1CCCCCC1 | 37.5% (inactive) |
| CC(C)NC(=O)N(C)C[C@@H]1OCCCC[C@H](C)Oc2ccc(NC(=O)Nc3ccc4c(c3)OCO4)cc2C(=O)N([C@H](C)CO)C[C@@H]1C | 11.4% [at 0.5 µM] (inactive) |
| CS(=O)(=O)Nc1ccc(C2=NN(S(C)(=O)=O)C(c3cccs3)C2)cc1 (stereo not given) | 36.3% [at 16 µM] (inactive) |
| COc1ccc(S(=O)(=O)N2Cc3ccccc3CC2C(=O)Nc2ccc3c(c2)OCO3)cc1 (stereo not given) | 17% [at 4.2 µM] (inactive) |
| Cc1nc2cc(C(=O)O)ccc2s1 | 22% [at 16 µM] (inactive) |
| CN(C(=O)c1cc2c(s1)-c1ccccc1S(=O)(=O)C2)c1ccccc1 | 29.1% (inactive) |
| N=C1/C(=C/c2ccc(OCc3ccccc3)cc2)C(=O)N=C2SC(CC(=O)N3CCOCC3)=NN12 | 23.9% (inactive) |

| Structure (SMILES) | max activity |
| --- | --- |
| Cc1ccc(COc2ccccc2C(=S)N2CCCC2)cc1 | 28.7% (inactive) |
| C[C@H]1CN([C@@H](C)CO)C(=O)c2cccc(NC(=O)Nc3ccc(C(F)(F)F)cc3)c2O[C@@H]1CN(C)C | 14.9% [at 8 µM] (inactive) |
| C[C@H](CO)N1C[C@H](C)[C@H](CN(C)C(=O)Nc2ccc3c(c2)OCO3)OCc2ccccc2-c2c(n(C)c3ccccc23)C1=O | -46.6% (inactive) |
| C[C@@H]1CN([C@@H](C)CO)C(=O)c2cc(NC(=O)Cc3cn(C)c4ccccc34)ccc2O[C@H]1CN(C)C(=O)Nc1ccc2c(c1)OCO2 | 9.93% [at 8 µM] (inactive) |
| CCCNC(=O)Nc1ccc2c(c1)OC[C@@H](C)N(Cc1ccc(-c3ccccn3)cc1)C[C@@H](C)[C@H](OC)CN(C)C2=O | -20.1% (inactive) |
| C[C@H](CO)N1C[C@H](C)[C@@H](CN(C)Cc2ccc(-c3ccccc3)cc2)Oc2ccc(NC(=O)CCCCCC(=O)Nc3ccccc3N)cc2CC1=O | 16.8% [at 16 µM] (inactive) |
| CO[C@@H]1CN(C)C(=O)c2ccc(NC(=O)c3nc4ccccc4s3)cc2OC[C@@H](C)N(Cc2cccnc2)C[C@H]1C | 18.5% (inactive) |
| CO[C@@H]1CN(C)C(=O)c2ccc(NC(=O)c3nc4ccccc4s3)cc2OC[C@@H](C)N(Cc2cncnc2)C[C@H]1C | 21% [at 16 µM] (inactive) |
| CO[C@@H]1CN(C)C(=O)c2ccc(NC(=O)c3nc4ccccc4s3)cc2OC[C@@H](C)N(Cc2ccncc2)C[C@H]1C | 38.8% (inactive) |
| COc1cccc(C(=O)Nc2ccc3c(c2)OC[C@@H](C)N(CCc2ccccc2)C[C@@H](C)[C@H](OC)CN(C)C3=O)c1 | 9.35% [at 1 µM] (inactive) |
| CC(C)(C)C(=O)[C@H]1[C@H](c2ccccc2)[C@@]2(N=C(c3ccccc3)OC2=O)C2c3ccccc3C=NN21 (stereo not given in full) | 19% [at 16 µM] (inactive) |
| CC1CCCN(C(=O)c2ccc(Cl)c(S(=O)(=O)N3CCCCCC3)c2)C1 (stereo not given) | 6.03% [at 4.2 µM] (inactive) |
| O=C(NCCc1ccc(F)cc1)c1cccc(NC(=O)c2ccccc2)c1 | 21.2% (inactive) |
| O=C(CNc1ccccc1F)Nc1cccc2ccccc12 | -8.82% (inactive) |
| C[C@H]1CCCCO[C@H](CN(C)S(=O)(=O)c2cn(C)cn2)[C@@H](C)CN([C@@H](C)CO)C(=O)c2cc(NC(=O)Nc3ccc4c(c3)OCO4)ccc2O1 | -6.42% [at 0.5 µM] (inactive) |
| O=C(c1cc(COc2ccc(F)cc2F)on1)N1CC2C[C@@H]3CC1C[C@H](C2)C3 | 35.9% [at 16 µM] (inactive) |
| C[C@@H]1CN([C@H](C)CO)C(=O)c2cc(NC(=O)Nc3ccc4c(c3)OCO4)ccc2O[C@@H](C)CCCCO[C@@H]1CN(C)S(=O)(=O)c1cn(C)cn1 | -6.88% [at 1 µM] (inactive) |
